Results reported in PubChem BioAssay AID2013 (Sanford-Burnham Center for Chemical Genomics, 2009).
In all, about 290,000 compounds went through this assay and about 370 (0.13%) were called active.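 Rule for the calls: active = spots per cell inhibited over 60%, with over 100 cells counted and total cytoplasm intensity under 500,000; inconclusive = wells with under 100 cells, flagged as likely toxic; inactive = the rest.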 The list comes from a sample in which actives are over-represented; it also holds similar structures and randomly drawn compounds. Results with a measured potency or affinity are listed apart.

Each molecule was assayed against G-protein coupled receptor 55 (Homo sapiens) (UniProt Q9Y2T6) (assay: inhibition of LPI-stimulated GPR55 beta-arrestin translocation – imaging, U2OS, beta-arrestin-GFP, LPI agonist, primary screen (AID 2013;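 note: U2OS cells stably carrying GPR55 and arrestin-GFP stimulated by 5 µM LPI near EC80; imaged beta-arrestin-GFP aggregate spots per cell after agonist stimulation; plate controls were LPI-stimulated DMSO wells for no effect and DMSO wells without LPI for full effect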)). Settings: LPI antagonism, at 10 µM, hits give high values.
Sequence of G-protein coupled receptor 55 (Homo sapiens) (Q9Y2T6 whole entry, looked up): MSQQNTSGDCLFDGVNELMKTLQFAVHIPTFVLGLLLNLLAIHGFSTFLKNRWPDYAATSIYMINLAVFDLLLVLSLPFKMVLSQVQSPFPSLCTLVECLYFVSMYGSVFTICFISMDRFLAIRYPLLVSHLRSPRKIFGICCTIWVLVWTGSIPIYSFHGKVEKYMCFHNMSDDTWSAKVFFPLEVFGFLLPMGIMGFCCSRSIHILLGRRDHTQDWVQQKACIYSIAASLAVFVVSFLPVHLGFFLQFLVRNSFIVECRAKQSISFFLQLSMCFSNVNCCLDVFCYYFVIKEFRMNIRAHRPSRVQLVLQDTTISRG

inhibition, active:
C=CCNC(=O)c1cc2c(=O)n3cc(C)ccc3nc2nc1NCC1CCCO1 (configuration not stated) 93.3%
CCOC(=O)C(C)(C)N(Cc1cccc(C)c1)S(=O)(=O)c1ccc(Cl)c([N+](=O)[O-])c1 73.8%
CCN(Cc1cn2cccnc2n1)C1CCCCC1 87.7%
O=C(Nc1ccc(C(O)(C(F)(F)F)C(F)(F)F)cc1)c1ccc(Cl)c([N+](=O)[O-])c1 88.6%

inhibition, inactive:
O=C(N1CCC(n2nc(-c3ccccc3)oc2=O)CC1)C1(c2ccccc2)CC1 -6.7%
COc1ccc(CCN2C(=O)c3[nH]nc(-c4ccccc4O)c3C2c2ccccc2)cc1OC (configuration not stated) 1.6%
CCOc1ccc2oc(C(=O)NCC(C)(C)CN(C)C)c(C)c2c1 13%
O=C(c1ccc(Oc2ccc([N+](=O)[O-])cc2Cl)cc1)N1CCCC1 -12.4%
O=C(O)c1ccc2c(c1)S(=O)(=O)N=C1CCCCCN12 16.8%
O=C(CN(C(=O)CCC(=O)Nc1nccs1)c1ccc(F)cc1)NCC1CCCO1 (configuration not stated) 15%
Nc1nc(C23CC4CC(CC(Cl)(C4)C2)C3)cs1 -9.3%
COc1cc(CNCCO)cc(Cl)c1OCc1ccccc1Cl 14.7%
Cc1ccc(-c2cc(C(=O)Nc3ccc(S(=O)(=O)Nc4onc(C)c4C)cc3)c3ccccc3n2)cc1 -14.3%
Cc1nc(COc2ccc(C(=O)Nc3ccccc3N3CCOCC3)cc2)cs1 2.8%
O=C(CCC(=O)n1ncc2ccccc21)NCc1ccc(F)cc1 -2.2%
COc1ccc(/C(C)=N\Nc2nc(-c3ccccc3)cc(=O)[nH]2)cc1 12.1%
O=C(O)c1cc2c(cc1NC(=O)c1ccccc1OC(F)F)OCCCO2 -0.6%
CC(C)NC(=O)C(=O)c1cn(C)c2ccccc12 -10.8%
N#CC1=C2N=C(N)c3ccccc3N2C2=C(C(=O)CCC2)C1c1ccc(F)cc1 (configuration not stated) 13.1%
COc1ccc(OC)c(CNc2c(C=O)c(=O)[nH]c3ccccc23)c1 1.2%
COc1ccc2[nH]c3c(=O)n(/N=C/c4ccc(OC)c(CN5CCCC5)c4)c(C)nc3c2c1 11.7%
CC(=O)N1CCN(c2ccc(NC(=O)c3ccc(F)cc3)cc2)CC1 4.7%
CN1/C(=C\C(=O)CSc2nncn2C)C(C)(C)c2ccccc21 -7.6%
O=C(CSC1=NCCS1)Nc1cccc(F)c1 -2.2%
O=[N+]([O-])CC(=Nc1ccc(F)cc1)N/N=C\c1oc(O)c2ccccc12 15.6%
CC(C)(C)SCCNC(=O)/C=C/c1ccccc1 2.8%
COc1cc(NC(=O)CSCC(=O)Nc2cc(OC)cc(OC)c2)cc(OC)c1 -13.3%
CCCN1C(=O)/C(=C/c2c(N3CCNC(=O)C3CC(=O)OC)nc3c(C)cccn3c2=O)SC1=S (configuration not stated) 46.4%
COC(=O)COc1ccc(S(=O)(=O)NCc2ccco2)cc1 10.1%
Cc1ccc(CNc2nc(C)cs2)cc1 4.7%
CCOC(=O)c1sc(NC(=O)c2cc(-c3ccccc3C)nc3ccccc23)c(C#N)c1C -36.6%
COc1cc(-c2nn3c(-c4ccccc4)nnc3s2)cc(OC)c1OC -5.2%
CCCCC(=O)N(Cc1ccc(F)cc1)C1CCS(=O)(=O)C1 (configuration not stated) -2.9%
COc1cc(C2c3c(oc4cc(C)c(C)cc4c3=O)C(=O)N2c2cc(C)ccn2)ccc1O (configuration not stated) 2.8%
COC(=O)c1ccc(N(CC(=O)NC2CCCCC2)C(=O)CNC(=O)c2ccco2)cc1 -3.6%
NC(=O)C1(N2CCCCC2)CCN(C2CC(=O)NC2=O)CC1 (configuration not stated) 9.8%
Cc1c(CCOC(=O)c2ccccc2)sc[n+]1CC(=O)c1ccc(Br)cc1 -14%
CC(=O)NC1=NN(C(C)=O)C2(S1)C(=O)N(C(C)=O)c1ccc(C)cc12 (configuration not stated) 7.7%
O=C(NC(=S)Nc1ccccc1N1CCOCC1)c1ccccc1F 16.2%
COC(=O)c1ccccc1SCc1csc(C)n1 5.7%
COc1ccc(N(C(=O)c2ccncc2)S(=O)(=O)c2ccc(F)cc2)cc1 -6%
Cc1ccc2nc(N(CCCN(C)C)C(=O)CCc3ccccc3)sc2c1 29.6%
CCN(CC)S(=O)(=O)c1ccc(N2CCOCC2)c(NC(=O)COc2ccccc2C#N)c1 -13.6%
CCCSc1ncc(Cl)c(C(=O)Nc2ccc(S(=O)(=O)Nc3ncccn3)cc2)n1 7.3%
N=C1S/C(=C\c2ccccc2F)C(=O)N1c1ccc(F)cc1 7.1%
O=C(O)/C=C/c1cccnc1 10.5%
COc1ccc(-c2ccc(-c3nnc(Cc4ccc(OC)c(OC)c4)o3)cc2)cc1 -4.2%
O=C(CSc1nc2ccccc2s1)N1CCCCC1 7.6%
CN1Cc2c(N3CCOCC3)nc3sc(C(=O)c4ccccc4)c(N)c3c2CC1(C)C 1.2%
COc1cccc(NC(=O)C(=O)N/N=C/c2ccc3c(c2)OCO3)c1 14.8%
Oc1ccc(-c2c(-c3ccsc3)sc3ccccc23)cc1 6.5%
CNC(=S)NC1(C)CCS(=O)(=O)C1 (configuration not stated) -1.4%
O=C(O)c1cc(NC(=O)c2ccc(Cl)c([N+](=O)[O-])c2)cc(C(=O)O)c1 6.4%
COc1ccc(-c2csc(Nc3ccc(S(N)(=O)=O)cc3)n2)cc1 4.6%
COc1ccc(CCNC(=O)[C@H](C)NC(=O)[C@@H]2CSC3c4ccccc4C(=O)N32)cc1 (some centres not stated) 9.5%
COc1ccc(S(=O)(=O)N2CCCOC2CNC(=O)C(=O)NCc2cccnc2)cc1 (configuration not stated) 13.9%
COc1cccc(C2CC(c3cccc(NS(C)(=O)=O)c3)=NN2C(=O)c2ccccc2)c1OC (configuration not stated) 10.9%
O=C(Nc1ccc(F)cc1)NC1(C(=O)NCc2ccco2)CCCCC1 5.6%
CCOC(=O)/C(=C\c1ccccc1)C(=O)c1cc(C(C)=O)c(Nc2ccccc2)s1 -0.8%
COc1cccc(NC(=O)COC(=O)CC(NC(N)=O)c2ccc(Cl)cc2)c1 (configuration not stated) -13.8%
Cc1cc(C)nc(Nc2n[nH]c(-c3ccccc3Cl)n2)n1 0.2%
Cc1c(CN2CCN(CC(C)(C)C)C(CCO)C2)[nH]c2ccccc12 (configuration not stated) 7.5%
